# Results taken from PubChem BioAssay AID2561 (National Center for Advancing Translational Sciences (NCATS), 2010).
# Several values for one entry are separate records, joined by “and”; a condition that tells them apart may be missing. Equal values may be shown once. Records with an inconclusive call do not appear. Activity calls are given as the source filed them. Calls follow the shape of the dose curve; as a rule, active = well fitted inhibition curve with a large enough effect; inconclusive = small, poorly fitted or top-dose-only effect, or effect the other way; inactive = flat fitted curve, though single readings scatter.
# Molecular target: Pyruvate kinase (Leishmania mexicana) (UniProt Q27686)
# Sequence (Q27686 whole entry, looked up): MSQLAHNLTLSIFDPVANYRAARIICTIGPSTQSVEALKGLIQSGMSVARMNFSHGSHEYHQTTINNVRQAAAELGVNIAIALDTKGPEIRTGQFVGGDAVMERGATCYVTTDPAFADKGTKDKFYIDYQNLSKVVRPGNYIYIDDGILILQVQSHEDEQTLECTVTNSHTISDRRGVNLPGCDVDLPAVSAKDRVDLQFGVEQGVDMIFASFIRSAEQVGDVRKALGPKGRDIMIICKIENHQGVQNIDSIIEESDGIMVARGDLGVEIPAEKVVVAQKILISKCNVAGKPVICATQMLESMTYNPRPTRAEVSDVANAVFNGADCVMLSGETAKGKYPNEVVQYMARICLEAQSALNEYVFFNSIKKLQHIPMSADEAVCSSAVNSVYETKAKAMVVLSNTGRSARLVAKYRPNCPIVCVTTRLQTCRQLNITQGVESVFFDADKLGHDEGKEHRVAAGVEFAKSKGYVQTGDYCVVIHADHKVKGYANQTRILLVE
# Assay: Confirmation Assay for Inhibitors of Leishmania Mexicana Pyruvate Kinase (LmPK): for Probe SAR;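 as to activity change, negative = inhibition: plate controls were uninhibited enzyme for no effect and no enzyme wells for full effect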
# Conditions: purified LmPK, ATP generation, Kinase-Glo luminescence; series mostly up to 57.5 µM; activity change, negative = inhibition: at the top concentration
# Source text: NIH Chemical Genomics Center [NCGC] Malcolm Walkinshaw, Hugh Morgan, Linda Gilmore University of Edinburgh, UK MLPCN Grant: 1 R03 MH085697-01 NCGC Assay Overview: Pyruvate kinase (L. Mexicana) (LmPK) enzyme was supplied as a highly purified (>95% pure) sulphate-free preparation from University of Edinburgh, UK and assayed for its ability to generate ATP from ADP using phosphoenolpyruvate (PEP) as a substrate. ATP generation was detected in a coupled reaction by luciferase-mediated luminescence, an ATP-dependent process. Pyruvate kinase substrates, PEP and ADP, were present in the assay at Km and approximately 10-fold below Km respectively. The enzyme was assayed at an intermediate level of activity to screen for both inhibitors and activators.
# NCGC Assay Protocol Summary: Three uL of enzyme mix (kept on ice) in assay buffer (50 mM Imidazole pH7.2, 50 mM KCl, 7 mM MgCl2, 0.01% Tween 20, 0.05% BSA) containing PEP (0.5 mM final concentration) and LmPK (0.1 nM final concentration) was dispensed into white solid bottom 1,536 well microtiter plates. 23 nL of compound were delivered by a pin tool and 1 uL of ADP mix in assay buffer (r.t; 0.1 mM final ADP concentration) was added. Plates were incubated at room temperature for 1 hour. Two uL of detection mix (Kinase-Glo, Promega; at 4 degree Celsius protected from light) was added and luminescence read by a ViewLux (Perkin Elmer) at 1 second exposure/plate. Data were normalized to the uninhibited and AC100 inhibition (no enzyme). To monitor activation, the first column contained a five-fold concentration of LmPK (0.5 nM).
# Potency is read from the fitted curve at half-maximal effect.
SMILES,"activity change, negative = inhibition",Potency
COc1cccc(N2C(=O)c3ccccc3C2=O)n1,-0.188% (inactive),–
Cc1ccc(NS(=O)(=O)c2ccc3c(c2)N(C)CCO3)cc1C,20.5% (inactive),–
Cc1ccc(C)c(SC2=NS(=O)(=O)c3cc(C(=O)NCc4ccccc4)ccc32)c1,–,5.8 µM (active)
CC(C)c1ccccc1SC1=NS(=O)(=O)c2ccccc21,–,1.83 µM (active)
COc1ccc(NS(=O)(=O)c2ccccc2C(=O)O)cc1,8.54% (inactive),–
CC(=O)Nc1ccc(OC2=NS(=O)(=O)c3ccccc32)cc1,–,4.11 µM (active)
Cc1ccc(C)c(NC2=NS(=O)(=O)c3ccccc32)c1,16.8% (inactive),–
Cc1ccc(C)c(OC2=NS(=O)(=O)c3ccccc32)c1,–,2.59 µM (active)
O=C1c2ccccc2C(=O)N1Cc1ccccn1,-7.55% (inactive),–
O=C1NS(=O)(=O)c2ccccc21,–,inactive
Cc1ccc(NS(=O)(=O)c2cccc(C(=O)O)c2)cc1C,7.24% (inactive),–
Cc1ccc(NS(=O)(=O)c2cc3c(cc2-c2ccsc2)NC(=O)CO3)cc1C,1.92% (inactive),–
O=[S+]1([O-])N=C(Oc2cccnc2)c2ccccc21,4.41% (inactive),–
Cc1ccccc1OC1=NS(=O)(=O)c2ccccc21,–,4.43 µM (active)
Cc1ccc(NS(=O)(=O)c2ccc(F)cc2)cc1C,-9.65% (inactive),–
COc1ccc(Nc2c(-c3ccc(C)o3)nc3ccccn23)cc1,22.7% (inactive),–
Cc1cc(C)c2nc(C3C(=O)c4ccccc4C3=O)ccc2c1,-5.25% (inactive),–
COc1ccccc1N1C(=O)c2ccccc2C1=O,27.3% (inactive),–
Cc1ccccc1NS(=O)(=O)c1ccc2c(c1)CCC(=O)N2,10.1% (inactive),–
Cc1ccc(NS(=O)(=O)c2cccc(F)c2)cc1C,-2.19% (inactive),–

SMILES,"activity change, negative = inhibition",Potency
Cc1cc2c(s1)c1cnn(Cc3ccccc3F)c(=O)c1n2C,–,inactive
CCOc1ccc2c(c1)C(=O)C(c1cc(=O)c3ccccc3[nH]1)C2=O (stereo not given),-12.2% (inactive),–
COc1cccc(N2C(=O)c3ccccc3C2=O)c1,8.16% (inactive),–
Cc1ccc(C)c(O)c1,-3.02% (inactive),–
Cc1ccc(NS(=O)(=O)c2cc3c(cc2Cl)NC(=O)CO3)cc1C,10.2% (inactive),–
Cc1ccc(NS(=O)(=O)c2cc3c(cc2-c2ccco2)NC(=O)CO3)cc1C,9.07% (inactive),–
O=C1c2ccccc2C(=O)N1c1cnc2ccccc2c1,9.24% (inactive),–
Cc1ccc(Nc2c(-c3ccsc3)nc3cccc(C)n23)cc1,10.1% (inactive),–
O=C1c2ccccc2C(=O)N1c1cccnc1,15.6% (inactive),–
O=C(O)c1ccccc1SC1=NS(=O)(=O)c2ccccc21,–,4.61 µM (active) and 8.91 µM (active)
O=S1(=O)N=C(Oc2cccc3ccccc23)c2ccccc21,–,4.11 µM (active)
O=S(=O)(Nc1ccc(O)c(NS(=O)(=O)c2ccccc2)c1)c1ccccc1,14.9% (inactive),–
O=S1(=O)N=C(Oc2cccc(C(F)(F)F)c2)c2ccccc21,–,4.61 µM (active)
COC(=O)c1ccc2c(c1)S(=O)(=O)N=C2Sc1cc(C)ccc1C,–,8.19 µM (active)
O=C1c2ccccc2C(=O)N1c1nccs1,-17.1% (inactive),–
Cc1ccc(Nc2c(-c3ccsc3)nc3c(C)cccn23)cc1,-12% (inactive),–
Cc1cc(C)c2ccc(C3C(=O)c4ccc(O)cc4C3=O)nc2c1 (stereo not given),-13.6% (inactive),–
N#Cc1cccc(OC2=NS(=O)(=O)c3ccccc32)c1,–,4.61 µM (active)
Cc1cc(C)c2c(=O)cc(C3C(=O)c4ccccc4C3=O)[nH]c2c1,-17.6% (inactive),–
Cc1ccc(NS(=O)(=O)c2cc3c(cc2N(C)C)NC(=O)CC3)cc1C,5.95% (inactive),–
